Data published in PubChem BioAssay (NCI).
The panel holds about 83,000 compounds, 20% with a hit somewhere; the sample as a whole holds those more often.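 The test compound was applied at a single concentration to cells in 96-well plates for 48 hours, and percent growth was recorded.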 A number with no mark means an inactive call. Active and inactive are the calls of the source. How the source made its calls: active means growth percent below 10; inactive means the rest.

Tests used:
Test in all cases: NCI-60 one-dose screen, 48 h (100 = growth as untreated, 0 = no growth, -100 = all killed)
Settings in all cases: 10 µM unless noted
DU-145 prostate = system: DU-145 prostate
K-562 leukemia = system: K-562 leukemia
MALME-3M melanoma = system: MALME-3M melanoma
MDA-MB-231 breast = system: MDA-MB-231 breast
SF-268 CNS = system: SF-268 CNS
SF-295 CNS = system: SF-295 CNS
SF-539 CNS = system: SF-539 CNS
UACC-257 melanoma = system: UACC-257 melanoma
HCT-15 colon = system: HCT-15 colon
HT29 colon = system: HT29 colon
SNB-75 CNS = system: SNB-75 CNS
SNB-19 CNS = system: SNB-19 CNS
U251 CNS = system: U251 CNS
PC-3 prostate = system: PC-3 prostate
SK-MEL-5 melanoma = system: SK-MEL-5 melanoma
UACC-62 melanoma = system: UACC-62 melanoma
LOX IMVI melanoma = system: LOX IMVI melanoma
SK-MEL-28 melanoma = system: SK-MEL-28 melanoma
M14 melanoma = system: M14 melanoma
RXF 393 renal = system: RXF 393 renal

Compound	growth (DU-145 prostate)	growth (K-562 leukemia)	growth (MALME-3M melanoma)	growth (MDA-MB-231 breast)	growth (SF-268 CNS)	growth (SF-295 CNS)	growth (SF-539 CNS)	growth (UACC-257 melanoma)	growth (HCT-15 colon)	growth (HT29 colon)	growth (SNB-75 CNS)	growth (SNB-19 CNS)	growth (U251 CNS)	growth (PC-3 prostate)	growth (SK-MEL-5 melanoma)	growth (UACC-62 melanoma)	growth (LOX IMVI melanoma)	growth (SK-MEL-28 melanoma)	growth (M14 melanoma)	growth (RXF 393 renal)
COc1ccccc1NC1=C(Cl)C(=O)c2nc(C)ccc2C1=O	-57.3% (active)	-21.1% (active)	-55.9% (active)	-57.3% (active)	47.4%	96.6%	1.78% (active)	-82.7% (active)	-47% (active)	75%	105%	38.9%	62.8%	27.4%	-93.3% (active)	-45.8% (active)	-73% (active)	14.1%		
N#Cc1cccc(CN2CCC3=C(C2)C(=O)N(Cc2ccc(Cl)cc2)C2=NCCCN23)c1	31.2%	22.5%	46.7%	32.6%	37.1%	7.29% (active)	40.5%	13.8%	16.6%	28%	68%	21.8%	23.7%	24%	8.1% (active)	25%	43.8%	44.8%		
C=CCn1c(SCC(=O)Nc2ccc(C(=O)/C=C/c3ccc(Br)cc3)cc2)nnc1-c1c[nH]c2ccccc12	91.6%	66.8%	91%	86.2%	70.7%	90.2%	88.2%	107%	93.4%	94.1%	95.4%	89.1%	87.9%	68%	72.3%	64.6%	49%	97.1%		
CCOC(=O)C1=NNC(c2ccc(Cl)cc2)C1C(=O)N1C(=S)NC(=O)C1CC(C)C (stereo not drawn)	107%	98.4%	104%	86.2%	98.3%	106%	104%	116%	105%	116%	100%	98.3%	105%	96.8%	106%	94.2%	103%	103%		
C[C@@H]1C[C@H]2C(=O)O[C@@H](C)C(NC(=O)[C@H](Cc3cc(F)cc(F)c3)NC(=O)Nc3ccc(C4CC4)cc3F)C(=O)N3CCC[C@H]3C(=O)N3CCCC[C@H]3C(=O)N[C@@H](CO)C(=O)N2C1 (stereo partly drawn)	25.6%	18.6%	36.9%	33.9%	31.4%	11.4%	35.4%	11.5%	14.1%	25.4%	31.5%	27.9%	29.8%	11.5%	-15.9% (active)	21.3%		41.1%	27.4%	
CCOC(=O)c1c(NC(=O)c2ccccc2C(F)(F)F)sc2c1CCC(=O)C2	95.3%	12.8%	73%	15.2%	22.9%	41.6%	-6.66% (active)	98.9%	10.5%	75.4%	65.4%	18.6%	17.5%	14.6%	-50.3% (active)	13%	3.5% (active)	80.1%		
NS(=O)(=O)c1ccc(-n2cc(-c3cccc(NC(=O)c4ccc(N5CCOCC5)c(C(F)(F)F)c4)c3)nn2)cc1	41.1%	19.3%	43.8%	52%	68.9%	32.6%	42.7%	82.5%	39.3%	61%	65.2%	62.9%	54.2%	23.5%		30.5%	9.34% (active)	54.7%	45.3%	
O=C(CSc1nc2ccccc2c(=O)n1-c1ccc(Cl)cc1)N/N=C/c1ccc(N2CCCCC2)cc1	29.1%	73.6%	64.2%	72%	34.7%	76.4%	41.3%	97.1%	67.8%	60.9%	79.9%	43.2%	50.6%	78.6%	97.9%	73.5%	43.5%	84.8%		
CCOC(=O)C(=O)CC(=O)N1C(=S)NC(=O)C1CC(C)C (stereo not drawn)	108%	107%	101%	101%	94.8%	102%	96.1%	102%	94.8%	113%	100%	99.9%	105%	103%	95.6%	96.3%	98%	99.6%		
COc1ccc2c(c1)c(CC(=O)[Se]CCC#N)c(C)n2C(=O)c1ccc(Cl)cc1	6.8% (active)	21.2%	-68.3% (active)	-13.8% (active)	-30.7% (active)	-82.9% (active)	-63.9% (active)	6.66% (active)	-64.7% (active)	-31.2% (active)	-30.1% (active)	-45.2% (active)	1.11% (active)	17.4%	-73.4% (active)	41.3%	-50.4% (active)	-1.32% (active)		
N#Cc1cccc(NC(=O)c2cc(-c3ccc(F)cc3F)ccc2O)c1	20.9%	11.8%	-9.34% (active)	6.64% (active)	18.7%	-16.9% (active)	15.1%	-6.12% (active)	6.97% (active)	94.9%	3.99% (active)	11.4%	10.9%	9.28% (active)	-74.3% (active)	-12.9% (active)	1.22% (active)	25%		
Cn1ccnc1C(=O)/C=C/c1ccc(CNC(=O)c2ccc(S(F)(F)(F)(F)F)cc2)cc1	13.8%	18.9%	89.9%	5.17% (active)	6.38% (active)	26.8%	-36% (active)	89.9%	-5.91% (active)	10.4%	57.6%	3.58% (active)	8.6% (active)	26.4%	61.3%	31.2%	-80.3% (active)	82.4%		
CCN(CC)c1ccc2c(c1)Oc1nc(N)c(C#N)c(N)c1C2Sc1ccc(F)cc1 (stereo not drawn)	-94.2% (active)	2.27% (active)	-45.6% (active)	-86% (active)	-44.7% (active)	-91.4% (active)	-96.1% (active)	-16.9% (active)	-84.8% (active)	-42.4% (active)	-3.74% (active)	-94.9% (active)	-73.4% (active)	-74% (active)	-96.2% (active)	-52.5% (active)	-92.6% (active)	-62% (active)		
COc1ccc(COc2ccc(/C=C3\C(=O)Nc4ccccc43)cc2OC)cc1	109%	101%	99.7%	99.9%	103%	103%	95.9%	116%	105%	108%	97.4%	97.3%	109%	95.8%	108%	96.7%	96.6%	107%		
Cc1ccc(-c2cc3nc(C(Cl)Cl)nc(-c4ccco4)n3n2)cc1	-24.3% (active)	55.5%	93.3%	-21.7% (active)	20.5%	-4.81% (active)	-32.6% (active)	57%	14.9%	0.475% (active)	66.8%	8.51% (active)		4.32% (active)	90.1%	37.9%	92.2%	5.86% (active)		-46.1% (active)
CN1CCN(c2ccc(/C=N/n3cnc4oc(-c5ccccc5)cc4c3=N)cc2)CC1	100%	6.36% (active)	113%	65.3%	92.5%	99.6%	84.9%	96.7%	83.9%	66.2%	55.3%	101%		63.2%	88.6%	93%	61.3%	77.8%		-5.53% (active)
